# Compounds with a hit are over-represented: about 1.3% of the library has one in this group of screens.
# RPL19A-GFP yeast – RPL19A-GFP expression modulators in yeast, primary screen, cell-based, S. cerevisiae, multiplex flow cytometry, MLPCN. actives 0.3% (n = 330,000). S. cerevisiae RPL19A-GFP strain, 3 h; hits give low values. percent response vs DMSO, % at 10 µM. AID 2025, 2009;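 active means percent response vs DMSO below 50%; inconclusive means fewer than 70 events counted for the yeast strain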;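 further: median channel GFP fluorescence of the barcoded RPL19A-GFP strain; ratio of sample median GFP to plate DMSO average so 100% = DMSO; lower means less RPL19A-GFP as with rapamycin TOR inhibition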
# AGP1-GFP MLPCN – modulators of AGP1-GFP expression in yeast TOR pathway, primary screen, cell-based, multiplex flow cytometry, S. cerevisiae, MLPCN library; 3 h; GFP as percent of DMSO wells; GFP response vs DMSO, % at 10 µM; actives 0.02% (n = 320,000);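 active means GFP response relative to DMSO above a set limit, near screen average plus 3 SD, cut at about 150% in these data; inconclusive means fewer than 70 cells counted for the yeast strain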;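 further: median GFP channel fluorescence of the gated AGP1 strain per well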
# Efflux pump mplx – inhibitors of Candida efflux pumps in yeast, primary screen, S. cerevisiae, Nile Red, multiplex; inhibition, % at 10 µM; actives 0.44% (n = 330,000); AID 485275, 2010; S. cerevisiae Candida pump triplex;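 active means plate passing quality check with inhibition over a set limit, or well fluorescence over plate mean plus 4 SD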;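 further: Nile Red retained in pooled yeast measured as flow cytometry median fluorescence; 0% = buffer negative control and 100% = Enniatin B positive control; higher means more Nile Red kept so more efflux inhibition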
# MEP2 TOR yeast – modulators of MEP2-GFP levels in yeast, primary screen, S. cerevisiae, multiplex flow cytometry, MLPCN library | S. cerevisiae MEP2-GFP strain, 3 h; 100% = DMSO control level | AID 2016, 2009 | actives 0.51% (n = 330,000) | GFP response vs DMSO, % at 10 µM;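 active means GFP response versus DMSO above a set limit, roughly screen mean plus 3 SD, cut at about 180% in these data; inconclusive means fewer than 70 cells counted for a yeast strain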;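 further: median GFP fluorescence of the barcode-gated MEP2-GFP cells per well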
# CIT2-GFP yeast – modulators of CIT2-GFP expression in yeast, primary screen, S. cerevisiae, GFP fusion, multiplex flow cytometry, MLPCN library. S. cerevisiae CIT2-GFP strain, 3 h; 100 means same as DMSO wells. GFP response vs DMSO, % at 10 µM. actives 0.065% (n = 320,000). AID 2029, 2009;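 active means GFP response relative to DMSO above a set limit, near the screen mean plus 3 SD, cut at about 150% in these data; inconclusive means Fewer than 70 cells measured for a yeast strain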;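 further: ratio of well median GFP fluorescence to mean of DMSO wells on the plate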
# LAP4-GFP MLPCN – modulators of LAP4-GFP expression in yeast, primary screen, S. cerevisiae, multiplex flow cytometry, MLPCN library. GFP response vs DMSO, % at 10 µM. actives 0.34% (n = 320,000). 3 h; median GFP as percent of DMSO wells. AID 2023, 2009;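 active means GFP response vs DMSO above a set limit, about the screen mean plus 3 SD, cut at about 150% in these data; inconclusive means under 70 cell events counted for the yeast strain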
# An asterisk follows results filed as active; ? = inconclusive; · = not tested or not shown; + = active, no number; [ ] = remark or other dose.
SMILES,RPL19A-GFP yeast,AGP1-GFP MLPCN,Efflux pump mplx,MEP2 TOR yeast,CIT2-GFP yeast,LAP4-GFP MLPCN
Cc1noc(C)c1CSCC(=O)Nc1ccc(S(=O)(=O)C(F)F)cc1,94,94,0,102,85,98
c1ccc(C(c2nnnn2Cc2cccs2)N2CCN(C3CCCC3)CC2)cc1 (stereo not given),33*[may fluoresce violet],?,0,231*[may fluoresce violet],?,93
Cc1cc(C)c(OCC(=O)OCC(=O)NCCC2=CCCCC2)c(C)c1,99,104,0,104,102,98
O=C(c1cncc(Br)c1)N1CCN(S(=O)(=O)c2ccccc2)CC1,56,?,0,234*[may fluoresce violet],?,75
CN1CCC(N(C)C(=O)c2ccc(Cl)c(S(=O)(=O)Nc3cc(Cl)ccc3Cl)c2)CC1,103,106,0,99,99,96
CCOC(=O)c1ccc(NC(=O)Oc2cc(C)c(Cl)cc2C(C)C)cc1,99,100,0,101,93,112
CC1CCCN(S(=O)(=O)c2cccc(-c3cn4cccnc4n3)c2)C1 (stereo not given),61,·,0,177*[may fluoresce violet],?,84
NCCSc1c(-c2ccc(F)cc2)[nH]c2ccccc12,74,25,0,616*[may fluoresce violet],?,101
CCc1c(C)c2cc(Cl)c(O)c(CN(C)C)c2oc1=O,51,31,0,193*,102,114
COc1ccc(OC)c(NC(=O)CCN2CCN(C)CC2)c1,101,98,0,115,110,98
CCOC(=O)c1oc2ccccc2c1CSc1nnnn1-c1ccc(OC)cc1,51,?,0,248*[may fluoresce violet],?,88
COc1ccc(CCNC(=O)CCn2c(=O)c3cccn3c3cccnc32)cc1OC,99,102,0,101,103,102
N#C/C(=C\Nc1ccccc1SC(F)(F)F)c1nc(-c2ccccc2)cs1,103,104,0,101,101,93
CN(CC(=O)Nc1ccc(F)c(F)c1)S(=O)(=O)c1cccs1,27*[may fluoresce violet],?,0,?,?,?
O=C(Nc1cccc(OC(=O)c2cccnc2)c1)c1cccnc1,59,21,0,194*[may fluoresce violet],?,103
COc1ccccc1CNC(=O)CS(=O)Cc1nc(-c2ccc(OC)c(OC)c2)oc1C (stereo not given),44*,26,0,103,92,78
O=S(=O)(c1ccc(F)cc1)N1CCN(CC2CC3C=CC2C3)CC1 (stereo not given),55,20,0,207*[may fluoresce violet],?,90
COCCNC(=O)NC(=O)CSc1nc(C)c(C)c(C)n1,103,99,0,107,104,94
CN=c1scc(C)n1/N=C/c1cc(Br)c(O)c(OC)c1,94,89,0,93,97,114
O=C(CC1SC(N2CCCC2)=NC1=O)Nc1ccc(C(=O)Nc2ncccc2O)cc1 (stereo not given),102,112,0,101,110,110
CSc1nc(C)c(Cc2ccccc2)c(=O)[nH]1,98,106,0,108,102,111
O=C(CSc1ccsc1[N+](=O)[O-])NC1CCCC1,72,?,0,204*[may fluoresce violet],?,76
COc1ccc(C2=CC3=C(Br)C(=O)C(C)(OC(=O)c4ccc(Cl)nc4)C(=O)C3=CO2)cc1 (stereo not given),21*[may fluoresce violet],6,0,84,?,59
COc1ccc(OCC(=O)NNC(=S)NC(=O)C2CC2)cc1,110,99,0,107,92,102
CCc1ccc2nc3nc(C)cc(C)c3c(N)c2c1,32*[may fluoresce violet],?,0,384*[may fluoresce violet],?,80
SMILES,RPL19A-GFP yeast,AGP1-GFP MLPCN,Efflux pump mplx,MEP2 TOR yeast,CIT2-GFP yeast,LAP4-GFP MLPCN
CCOc1ccccc1/C=N/n1nnnc1N,106,100,0,106,101,98
COc1cc(NC(=O)C/C(C)=N/NC(=O)c2ccccn2)c(OC)cc1Cl,48*[may fluoresce violet],?,0,324*[may fluoresce violet],?,84
COc1ccc(NC(=O)NS(=O)(=O)c2ccc(C)cc2)cc1OC,100,103,0,102,106,105
N=c1c(C(=O)NCc2ccco2)cc2c(=O)n3ccccc3nc2n1Cc1ccc(Cl)cc1,94,·,0,100,?,104
O=C(O)Cc1sc(Nc2ccc(F)cc2)nc1-c1cccs1,80,66,0,96,62,195*
Cc1c(/C=N/NC(N)=O)c2ccccn2c1C(=O)c1ccc(F)cc1,102,93,0,109,97,94
CC(=O)Nc1ccc(NC(=O)c2ccccc2Nc2ccccc2)cc1,104,103,0,114,100,124
CCCn1c(=N)c(C(=O)NC2CCCC2)cc2c(=O)n3cccc(C)c3nc21,43*,95,0,345*,98,94
CSc1nsc(SC)c1C(=O)Nc1ccc(C(C)(C)C)cc1,115,123,0,117,116,114
C#CCOCCOCCOCCNc1nc(N2CCN(C(=O)CCCCCCCCCCNC(=O)[C@H](CCCCN)n3cc(C[C@@H](C)CC)nn3)CC2)nc(N2CCN(C(=O)CCCCCCCCCCNC(=O)[C@@H]([C@H](C)O)n3cc(C)nn3)CC2)n1,74,98,0,101,94,149
CC1CCN(S(=O)(=O)c2cccc(C(=O)Nc3nccs3)c2)CC1,105,112,0,214*,152*,166*
O=C(O)CC1(CC(=O)Nc2cc(F)ccc2Cl)CCCCC1,100,88,0,86,97,93
CC(OC(=O)CSc1ccc([N+](=O)[O-])cc1)C(=O)NCc1ccccc1 (stereo not given),58,83,0,83,85,201*
COc1ccc(C(=O)Nc2ccc(C(=O)N3CCCCC3)cc2)cc1OC,50,16,0,355*[may fluoresce violet],?,83
O=C(OCn1ncc(Cl)c(Cl)c1=O)c1ccc(F)cc1,93,95,0,93,85,122
CCN(Cc1ccncc1)C(=O)c1ccc2c(c1)S(=O)(=O)c1ccccc1C2=O,108,96,0,110,100,96
O=C(CSc1ncnc2scc(-c3ccccc3)c12)N1CCN(Cc2ccc3c(c2)OCO3)CC1,30*[may fluoresce violet],?,0,198*[may fluoresce violet],?,57
